Source: PubChem BioAssay
Rows were chosen to be rich in hits. Some 1.2% of all compounds tested hit in one or more screens of this group.
RGS7-Gao reg: regulators of human RGS7-Galphao interaction; Multiplexed bead flow cytometry, RGS7-Galphao binding; actives lie on both sides; binding response (% of control), % at 10 µM; P09471; hit rate 0.35% among 220,000; in the data active = binding response below about 49% or above about 150%; inconclusive = no clear call, values can overlap the other calls; inactive = in between;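 also: fluorescent Galphao held in activated GDP-AlF4 state binding bead-coupled RGS7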
RGS4-Gao reg: modulates binding of RGS4 to human Galphao; P09471; Multiplexed bead flow cytometry; actives lie on both sides; hit rate 0.33% among 220,000; AID 1415; binding response (% of control), % at 10 µM; in the data active = binding response below about 49% or above about 150%; inactive = in between;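 also: fluorescent Galphao activated with aluminum fluoride binding bead-coupled RGS4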
RGS8-Gao: modulates binding of RGS8 to human Galphao; P09471; multiplexed bead flow cytometry; actives lie on both sides; response (percent of control binding), % at 10 µM; hit rate 0.34% among 220,000; AID 1423; in the data active = response below about 60% or above about 140%; inactive = in between;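 also: Galphao activated as the GDP aluminium fluoride complex binding bead-coupled RGS8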
Avidin bead fluor: compound fluoresces at 488/530 nm on avidin beads; compound fluorescence 488/530 nm, flow cytometry; stronger effect = higher value; fluorescence (KMESF) at 10 µM; hit rate 0.38% among 220,000; AID 1775; in the data active = fluorescence above about 47
RGS16-Gao: RGS16-Galphao interaction regulator (human). O15492+P09471. AID 1441. bead-based flow cytometry RGS16-Galphao binding, fluorescence; actives lie on both sides. binding response (% of control), % at 10 µM. hit rate 0.38% among 220,000; call rule not given here;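 also: Galphao activated by GDP with aluminum fluoride before binding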
GSH bead fluor: GSH bead compound fluorescence profile. fluorescence (KMESF) at 10 µM. hit rate 0.25% among 190,000. AID 1776. GSH beads flow cytometry, compound fluorescence 488/530 nm; stronger effect = higher value; in the data active = fluorescence above about 89;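 also: glutathione beads carrying GST-tagged Bcl family fusion proteins plus one bare bead set; values are compound well signal with DMSO vehicle wells as background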
* hit, by the source's call; ? = inconclusive; nt = not tested or not shown; [ ] = another dose, or the depositor's remark.

SMILES	RGS7-Gao reg	RGS4-Gao reg	RGS8-Gao	Avidin bead fluor	RGS16-Gao	GSH bead fluor
Fc1ccc2c(Cl)c(-c3nnc(-c4cccs4)o3)sc2c1	101	99	100	7	101	255*
Cc1nnc(SCC(=O)Nc2ccccc2)n(N)c1=O	111	97	97	55*	105	19
COc1ccc(CNC(=O)CN(Cc2ccccc2)C(=O)c2csnn2)cc1	94	96	98	14	99	37
CCCC(=O)Nc1ccccc1-c1nnc(SCC)[nH]c1=O	?	103	101	7	99	nt
C#CCOCCOCCOCCNc1nc(N2CCN(C(=O)[C@H]([C@@H](C)CC)n3cc([C@@H](N)Cc4ccc(O)cc4)nn3)CC2)nc(N2CCN(C(=O)[C@H](CCCCN)n3cc([C@@H](N)CC(C)C)nn3)CC2)n1	106	98	105	5	105	20
Cc1ccc(-c2noc(-c3ccno3)n2)cc1	?	99	98	7	100	nt
CC(=O)Nc1ccc(NC(=O)COc2cccc3c2OC(C)(C)C3)cc1	111	99	99	58*	97	7
C=CCn1c(=N)c(C#N)cc2c(=O)n3ccccc3nc21	99	104	103	7	103	104*
CCCCC1C(C#N)=C(C)NC2=C1C(=O)CC(C)(C)C2 (stereo not drawn)	103	100	103	6	104	253*
N#Cc1cccn1-c1nccc(-c2cccs2)n1	?	101	101	10	99	11
COC(=O)c1sc2ccccc2c1N	98	98	102	7	104	17
O=C(C(Cc1ccccc1)n1cccc1)N1CCCCC1 (stereo not drawn)	100	102	101	6	102	24
COc1cc(C2/C(=C(/O)c3ccc(OCC(C)C)cc3)C(=O)C(=O)N2CCN(C)C)ccc1O (stereo not drawn)	113	121	117	8	142	262*
CCn1c(SCC(=O)N2CC(=O)Nc3ccccc32)nnc1-c1ccoc1C	99	99	99	7	100	260*
COc1ccccc1NC(=O)NCCC1=CCCCC1	100	98	101	3	100	10
CCc1cc2c(N3CCCCC3)ncnc2s1	108	108	108	6	113	247*
COc1cccc2cc(C(C)=O)oc12	96	100	97	8	112	20
CCOC(=O)NC(=O)CSc1nnnn1-c1ccccc1	135	116	104	109*	123	30
O=C(COc1ccc(Cl)cc1Cl)OCC(=O)N1CCCc2ccccc21	107	105	106	8	144	10
CCN(Cc1ccccc1)C(c1ccncc1)c1nnnn1C(C)(C)C (stereo not drawn)	105	102	100	49*	103	27
COc1ccc(C2CC(c3cccs3)=NN2C(=O)COC(=O)c2cncc(Br)c2)cc1OC (stereo not drawn)	?	103	102	9	100	14
CCc1nc(NC(=O)NS(=O)(=O)c2ccccc2C(=O)OC)nc(OC)n1	95	95	97	9	97	11
CCn1c(=O)c(C(=O)Nc2nc3ccccc3[nH]2)c(O)c2ccccc21	106	105	104	4	108	114*
CN(C)c1ccc(/C=N/OC(=O)Nc2ccccc2Cl)cc1	101	101	103	23	105	9
NS(=O)(=O)c1ccc(NNC(=O)c2sccc2Cl)cc1	?	104	100	6	100	nt
SMILES	RGS7-Gao reg	RGS4-Gao reg	RGS8-Gao	Avidin bead fluor	RGS16-Gao	GSH bead fluor
COc1ccccc1NC(=O)/C(=C\c1cccs1)NC(=O)c1ccco1	?	119	111	49*	124	nt
CCOc1ccc(-c2nnc(-c3ccco3)o2)cc1OCC	95	100	96	34	97	46
COc1ccc(OC)c(C(=O)c2coc3ccc(O)cc23)c1	107	103	101	13	104	88*
O=C(Nc1ccc2c(c1)OCO2)N1CCN(c2ncc(C(F)(F)F)cc2Cl)CC1	105	103	104	8	100	257*
CCOCCCNC(=S)N1CCC(NC(=O)C23CC4CC(CC(C4)C2)C3)CC1	105	98	99	8	99	22
CCCSCCCNC(=O)Cn1cc2c(n1)CCCCC2	43*	49*	56*	3	47	18
